# From the supplement of paper PMC10037445
# In all, about 2,900 compounds were measured (“NF-kB SEAP reporter activity, fold change vs agonist alone”: median about 0.99, highest 2% from about 2.6 on). For the sample, the highest values were picked, then their nearest neighbours and some compounds at random.
# Tests used:
# RAW-Dual [1] = assay: NF-kB SEAP reporter activity, fold change vs agonist alone; cytotoxicity flag (confluency mask): not cytotoxic; higher = enhanced NF-kB activity
# Procedure, shortened: (§1)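 Reporter activity is given as fold change relative to agonist-alone wells. To measure it, 50 nL of library stock was pin-tooled onto RAW-Dual macrophages (50,000 cells/well, DMEM, 384-well plates), a PRR agonist followed 1 h later, and cells stayed at 37 °C, 5% CO2. Twenty hours on, supernatant was assayed for IRF (QuantiLuc luminescence) and NF-κB (QuantiBlue, 620 nm absorbance), and wells under 70% of agonist-control IncuCyte confluency in both mask sets were marked cytotoxic.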
# RAW-Dual [2] = assay: NF-kB SEAP reporter activity, fold change vs agonist alone; higher = enhanced NF-kB activity
# Procedure, shortened: as §1
# RAW-Dual [3] = assay: NF-kB SEAP reporter activity, fold change vs agonist alone; cytotoxicity flag (confluency mask): cytotoxic (confluency <70% of control); higher = enhanced NF-kB activity
# Procedure, shortened: as §1
# [4] = agonist: ODN 1826 (TLR9) 0.5 ug/mL
# [5] = agonist: Pam2CSK4 (TLR2/6) 0.1 ug/mL
# [6] = agonist: Pam3CSK4 (TLR2/1) 0.1 ug/mL
# [7] = library stock concentration (final ~1000-fold dilution): 10 mM, cytotoxicity flag (confluency mask): not cytotoxic, agonist: MPLA (TLR4) […]
# [8] = library stock concentration (final ~1000-fold dilution): 10 mM, cytotoxicity flag (confluency mask): not cytotoxic, agonist: Imiquimod (TLR7) […]
# [9] = library stock concentration (final ~1000-fold dilution): 2 mM, cytotoxicity flag (confluency mask): not cytotoxic, agonist: Imiquimod (TLR7) […]
# [10] = library stock concentration (final ~1000-fold dilution): 2 mM, cytotoxicity flag (confluency mask): not cytotoxic, agonist: MPLA (TLR4) […]
smiles,measurement,setting,value
C=CC1(C)CC(OC(=O)CSCCN(CC)CC)C2(C)C(C)CCC3(CCC(=O)C32)C(C)C1O.O=C(O)/C=C/C(=O)O (configuration not stated) (library stock concentration (final ~1000-fold dilution): 10 mM),NF-kB SEAP reporter activity,RAW-Dual [1]; agonist: LPS (TLR4) 0.1 ug/mL,1.37
same,NF-kB SEAP reporter activity,RAW-Dual [1]; [4],0.712
same,NF-kB SEAP reporter activity,RAW-Dual [1]; [5],0.821
same,NF-kB SEAP reporter activity,RAW-Dual [1]; [6],0.841
C=CC1(C)CC(OC(=O)CSCCN(CC)CC)C2(C)C(C)CCC3(CCC(=O)C32)C(C)C1O.O=C(O)/C=C/C(=O)O (configuration not stated),NF-kB SEAP reporter activity,RAW-Dual [2]; [7],1.13
O=C(/C=C/N1CC2CC1CN2c1ccccn1)c1ccccc1O (configuration not stated),NF-kB SEAP reporter activity,RAW-Dual [2]; [8],0.829
same,NF-kB SEAP reporter activity,RAW-Dual [2]; [7],1.03
O=C(/C=C/N1CC2CC1CN2c1ccccn1)c1ccccc1O (configuration not stated) (library stock concentration (final ~1000-fold dilution): 10 mM),NF-kB SEAP reporter activity,RAW-Dual [1]; agonist: LPS (TLR4) 0.1 ug/mL,1.01
same,NF-kB SEAP reporter activity,RAW-Dual [1]; [4],0.735
same,NF-kB SEAP reporter activity,RAW-Dual [1]; [5],1.02
same,NF-kB SEAP reporter activity,RAW-Dual [1]; [6],1.39
COC(=O)C(CCSC)NC(=O)c1ccc(NCC(N)CS)cc1-c1ccccc1.Cl (configuration not stated),NF-kB SEAP reporter activity,RAW-Dual [2]; [8],1.13
same,NF-kB SEAP reporter activity,RAW-Dual [2]; [7],1.22
COC(=O)C(CCSC)NC(=O)c1ccc(NCC(N)CS)cc1-c1ccccc1.Cl (configuration not stated) (library stock concentration (final ~1000-fold dilution): 10 mM),NF-kB SEAP reporter activity,RAW-Dual [1]; agonist: LPS (TLR4) 0.1 ug/mL,1.38
same,NF-kB SEAP reporter activity,RAW-Dual [1]; [4],1.56
same,NF-kB SEAP reporter activity,RAW-Dual [1]; [5],1.16
same,NF-kB SEAP reporter activity,RAW-Dual [1]; [6],0.929
COC(=O)C(CC(C)C)NC(=O)c1ccc(NCC(N)CS)cc1-c1cccc2ccccc12.O=C(O)C(F)(F)F (configuration not stated),NF-kB SEAP reporter activity,RAW-Dual [2]; [8],1.25
same,NF-kB SEAP reporter activity,RAW-Dual [2]; [7],2.31
CCN(CC)CCCCC(NC(=O)C(CC(C)C)NC(=O)C(C)NC(=O)C(Cc1ccccc1)NC(=O)c1ccc(C(C)(C)C)cc1)C(=O)NC(CO)C(=O)OC (configuration not stated),NF-kB SEAP reporter activity,RAW-Dual [2]; [8],1.08
same,NF-kB SEAP reporter activity,RAW-Dual [2]; [7],0.945
COC(=O)C(CC(C)C)NC(=O)c1ccc(NCC(N)CS)cc1-c1cccc2ccccc12.O=C(O)C(F)(F)F (configuration not stated) (library stock concentration (final ~1000-fold dilution): 10 mM),NF-kB SEAP reporter activity,RAW-Dual [1]; agonist: LPS (TLR4) 0.1 ug/mL,3.82
same,NF-kB SEAP reporter activity,RAW-Dual [1]; [4],2.38
same,NF-kB SEAP reporter activity,RAW-Dual [1]; [5],1.5
same,NF-kB SEAP reporter activity,RAW-Dual [1]; [6],2.19
CCN(CC)CCCCC(NC(=O)C(CC(C)C)NC(=O)C(C)NC(=O)C(Cc1ccccc1)NC(=O)c1ccc(C(C)(C)C)cc1)C(=O)NC(CO)C(=O)OC (configuration not stated) (library stock concentration (final ~1000-fold dilution): 10 mM),NF-kB SEAP reporter activity,RAW-Dual [1]; agonist: LPS (TLR4) 0.1 ug/mL,0.99
same,NF-kB SEAP reporter activity,RAW-Dual [1]; [4],0.888
same,NF-kB SEAP reporter activity,RAW-Dual [1]; [5],0.898
same,NF-kB SEAP reporter activity,RAW-Dual [1]; [6],1.1
C=C(C)C1CCC2(C(=O)OC3OC(COC4OC(CO)C(OC5OC(C)C(O)C(O)C5O)C(O)C4O)C(O)C(O)C3O)CCC3(C)C(CCC4C5(C)CCC(OC6OCC(O)C(O)C6OC6OC(C)C(O)C(O)C6O)C(C)(CO)C5CCC43C)C12 (configuration not stated),NF-kB SEAP reporter activity,RAW-Dual [2]; [9],0.946
same,NF-kB SEAP reporter activity,RAW-Dual [2]; [10],1.07
C=C(C)C1CCC2(C(=O)OC3OC(COC4OC(CO)C(OC5OC(C)C(O)C(O)C5O)C(O)C4O)C(O)C(O)C3O)CCC3(C)C(CCC4C5(C)CCC(OC6OCC(O)C(O)C6OC6OC(C)C(O)C(O)C6O)C(C)(CO)C5CCC43C)C12 (configuration not stated) (library stock concentration (final ~1000-fold dilution): 2 mM),NF-kB SEAP reporter activity,RAW-Dual [1]; agonist: LPS (TLR4) 0.1 ug/mL,1
same,NF-kB SEAP reporter activity,RAW-Dual [1]; [4],1.09
same,NF-kB SEAP reporter activity,RAW-Dual [1]; [5],1.17
same,NF-kB SEAP reporter activity,RAW-Dual [1]; [6],1.16
Cn1cc(-c2cnn3c(N)c(Br)c(C4CCCNC4)nc23)cn1 (configuration not stated),NF-kB SEAP reporter activity,RAW-Dual [2]; [9],1.09
same,NF-kB SEAP reporter activity,RAW-Dual [2]; [10],1.35
Cn1cc(-c2cnn3c(N)c(Br)c(C4CCCNC4)nc23)cn1 (configuration not stated) (library stock concentration (final ~1000-fold dilution): 2 mM),NF-kB SEAP reporter activity,RAW-Dual [1]; agonist: LPS (TLR4) 0.1 ug/mL,1.31
same,NF-kB SEAP reporter activity,RAW-Dual [1]; [4],1.04
same,NF-kB SEAP reporter activity,RAW-Dual [1]; [5],1.04
same,NF-kB SEAP reporter activity,RAW-Dual [1]; [6],1.19
Nc1ccn(C2CCC(CO)O2)c(=O)n1 (configuration not stated),NF-kB SEAP reporter activity,RAW-Dual [2]; [8],0.994
same,NF-kB SEAP reporter activity,RAW-Dual [2]; [7],0.981
Nc1ccn(C2CCC(CO)O2)c(=O)n1 (configuration not stated) (library stock concentration (final ~1000-fold dilution): 10 mM),NF-kB SEAP reporter activity,RAW-Dual [1]; agonist: LPS (TLR4) 0.1 ug/mL,0.913
same,NF-kB SEAP reporter activity,RAW-Dual [1]; [4],1
same,NF-kB SEAP reporter activity,RAW-Dual [1]; [5],0.95
same,NF-kB SEAP reporter activity,RAW-Dual [1]; [6],1.15
Nc1cc(F)ccc1NC(=O)/C=C/c1cnn(C/C=C/c2ccccc2)c1 (library stock concentration (final ~1000-fold dilution): 10 mM),NF-kB SEAP reporter activity,RAW-Dual [1]; agonist: LPS (TLR4) 0.1 ug/mL,0.995
same,NF-kB SEAP reporter activity,RAW-Dual [1]; [4],1.12
same,NF-kB SEAP reporter activity,RAW-Dual [1]; [5],0.405
same,NF-kB SEAP reporter activity,RAW-Dual [1]; [6],0.419
Cn1cc(-c2ccc(S(=O)(=O)n3ccc(/C=C/C(=O)Nc4ccccc4N)c3)cc2)cn1 (library stock concentration (final ~1000-fold dilution): 10 mM),NF-kB SEAP reporter activity,RAW-Dual [3]; agonist: LPS (TLR4) 0.1 ug/mL,4.11
same,NF-kB SEAP reporter activity,RAW-Dual [3]; [4],3.13
same,NF-kB SEAP reporter activity,RAW-Dual [3]; [5],1.14
same,NF-kB SEAP reporter activity,RAW-Dual [3]; [6],2.27
Cn1cc(-c2ccc(S(=O)(=O)n3ccc(/C=C/C(=O)Nc4ccccc4N)c3)cc2)cn1,NF-kB SEAP reporter activity,"RAW-Dual [2]; library stock concentration (final ~1000-fold dilution): 10 mM, cytotoxicity flag (confluency mask): cytotoxic (confluency <70% of control), agonist: Imiquimod (TLR7) […]",1.68
same,NF-kB SEAP reporter activity,"RAW-Dual [2]; library stock concentration (final ~1000-fold dilution): 10 mM, cytotoxicity flag (confluency mask): cytotoxic (confluency <70% of control), agonist: MPLA (TLR4) […]",2.37
Nc1cc(F)ccc1NC(=O)/C=C/c1cnn(C/C=C/c2ccccc2)c1,NF-kB SEAP reporter activity,RAW-Dual [2]; [8],1.14
same,NF-kB SEAP reporter activity,RAW-Dual [2]; [7],1.2
COc1cc(C(=O)O)ccc1O,NF-kB SEAP reporter activity,RAW-Dual [2]; [8],0.937
same,NF-kB SEAP reporter activity,RAW-Dual [2]; [7],1.02
COc1cc(C(=O)O)ccc1O (library stock concentration (final ~1000-fold dilution): 10 mM),NF-kB SEAP reporter activity,RAW-Dual [1]; agonist: LPS (TLR4) 0.1 ug/mL,1.06
same,NF-kB SEAP reporter activity,RAW-Dual [1]; [4],1.12
same,NF-kB SEAP reporter activity,RAW-Dual [1]; [5],1.14
same,NF-kB SEAP reporter activity,RAW-Dual [1]; [6],1.16
COCCOc1nc(N)c2[nH]c(=O)n(Cc3ccc(C(=O)O)cc3)c2n1,NF-kB SEAP reporter activity,RAW-Dual [2]; [8],1.8
same,NF-kB SEAP reporter activity,RAW-Dual [2]; [7],2.54
CCCCOc1nc(N)c2c(n1)N(Cc1cccc(CN3CCCC3)c1)CC(=O)N2 (library stock concentration (final ~1000-fold dilution): 1 mM),NF-kB SEAP reporter activity,RAW-Dual [1]; agonist: LPS (TLR4) 0.1 ug/mL,2.53
same,NF-kB SEAP reporter activity,RAW-Dual [1]; [4],1.13
same,NF-kB SEAP reporter activity,RAW-Dual [1]; [5],1.17
same,NF-kB SEAP reporter activity,RAW-Dual [1]; [6],1.25
CCCCOc1nc(N)c2c(n1)N(Cc1cccc(CN3CCCC3)c1)CC(=O)N2,NF-kB SEAP reporter activity,"RAW-Dual [2]; library stock concentration (final ~1000-fold dilution): 1 mM, cytotoxicity flag (confluency mask): not cytotoxic, agonist: Imiquimod (TLR7) […]",1.26
same,NF-kB SEAP reporter activity,"RAW-Dual [2]; library stock concentration (final ~1000-fold dilution): 1 mM, cytotoxicity flag (confluency mask): not cytotoxic, agonist: MPLA (TLR4) […]",1.91
COCCOc1nc(N)c2[nH]c(=O)n(Cc3ccc(C(=O)O)cc3)c2n1 (library stock concentration (final ~1000-fold dilution): 10 mM),NF-kB SEAP reporter activity,RAW-Dual [1]; agonist: LPS (TLR4) 0.1 ug/mL,7.55
same,NF-kB SEAP reporter activity,RAW-Dual [1]; [4],2.13
same,NF-kB SEAP reporter activity,RAW-Dual [1]; [5],1.46
same,NF-kB SEAP reporter activity,RAW-Dual [1]; [6],2.77
